SARS PLpro yeast: inhibitors of SARS-CoV papain-like protease in yeast; S. cerevisiae expressing SARS-CoV PLpro, growth rescue; 330,000 tested, 0.19% active; Potency, µM (top dose mostly 32.9 µM), without a hit: at the top dose activity, positive = growth rescue, hits mostly activators; AID 485353; calls by dose curve; also: potency is read from the fitted curve at half-maximal effect; 0% is about no effect; nearly all actives have a fitted effect of over 55% in size
Shiga inhibitor: blocks Shiga toxin action in Vero cells; inhibition, % at 38.7 µM; AID 2315; Vero cells, Shiga toxin protein synthesis inhibition reporter; 290,000 tested, 9.2% active; in the data active = inhibition mostly above about 28%, no sharp cut-off; inactive = mostly below about 43%; also: 0% is about no effect
AmpC detergent: blocks E. coli AmpC beta-lactamase in detergent assay; P00811; AmpC hydrolysis of nitrocefin, absorbance 480 nm, 0.01% Triton; Potency, µM (series often up to 114 µM), inactives show at the top dose activity change, negative = inhibition, hits mostly inhibitors; 370,000 tested, 0.041% active; AID 485294;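 also: potency is read from the fitted curve at half-maximal effect; 0% = no-compound wells and -100% = no-enzyme wells; nearly all actives have a fitted effect of over 25% in size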
Target sequence (P00811 whole entry, looked up): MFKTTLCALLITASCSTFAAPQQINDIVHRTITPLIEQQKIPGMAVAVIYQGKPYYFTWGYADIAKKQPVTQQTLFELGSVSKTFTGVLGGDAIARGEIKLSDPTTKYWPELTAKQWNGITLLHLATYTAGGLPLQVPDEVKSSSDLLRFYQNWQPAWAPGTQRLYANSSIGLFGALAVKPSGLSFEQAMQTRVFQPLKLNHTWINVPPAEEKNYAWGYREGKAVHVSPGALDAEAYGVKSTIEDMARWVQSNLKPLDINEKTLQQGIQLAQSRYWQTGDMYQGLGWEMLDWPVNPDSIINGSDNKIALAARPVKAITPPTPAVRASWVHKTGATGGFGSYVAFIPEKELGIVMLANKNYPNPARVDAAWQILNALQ
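AmpC (5.3 nM in the dispensed reagent) in 20 mM phosphate pH 7.0 with 0.01% (detergent screen) or 0.0001% Triton X-100 was preincubated with compounds for 15 min at room temperature. Nitrocefin was then added from an 800 uM solution, and hydrolysis was followed at 480 nm.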
AMA1-RON2 inh: inhibitors of Plasmodium falciparum AMA1-RON2 interaction; AlphaScreen AMA1-biotinylated RON2 peptide binding; Potency, µM (series often up to 58.2 µM), inactives show at the top dose activity change, negative = inhibition, most hits filed as inhibitors; 360,000 tested, 0.2% active; AID 720542;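 also: potency is read from the fitted curve at half-maximal effect; 0% = vehicle wells and -100% = peptide control; nearly all actives have a fitted effect of over 45% in size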
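AMA1 (3D7) with his tag at 25 nM final met compounds first, then biotinylated RON2 peptide at 25 nM; detection used donor plus acceptor beads, 10 µg/mL apiece, read by AlphaScreen after 30 min at room temperature.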
AmpC no deterg: blocks E. coli AmpC beta-lactamase in detergent-free assay. AmpC nitrocefin hydrolysis, absorbance 480 nm, 0.0001% Triton. 330,000 tested, 0.52% active. P00811. Potency, µM (doses to about 57.1 µM), for inactives: at the highest dose activity change, negative = inhibition, usual class: inhibitors. AID 485341;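 also: potency is read from the fitted curve at half-maximal effect; plate controls were no compound for no effect and no enzyme for full effect; nearly all actives have a fitted effect of over 20% in size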
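20 mM phosphate pH 7.0 + 0.01% (detergent screen) or 0.0001% Triton X-100; 5.3 nM AmpC reagent; cpd preinc 15 min RT; nitrocefin (800 uM stock) to start; A480 q20 s × 4 min; Activity was normalised to no-enzyme and no-compound control wells.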
CHX counter: affects cycloheximide protein synthesis inhibition readout, counter-screen; 300,000 tested, 12% active; cell reporter, cycloheximide protein synthesis inhibition counterscreen; max response, %; AID 2314; in the data active = max response mostly above about 13%, no sharp cut-off; inactive = mostly below about 14%; also: read at 38.3 µM for the half of the compounds with a filed dose; 0% is about no effect
* marks the source's active call; other numbers are inactive results; u = inconclusive; x = no result given; + = active, no number; [ ] = another dose, or the depositor's remark. Shown is part of a subset that was picked to be rich in hits. Unless noted, calls follow the shape of the dose curve; as a rule, active = well fitted curve in the direction sought with a large enough effect; inconclusive = small, poorly fitted or top-dose-only effect, or another doubt; inactive = no such curve, though single readings can be large; an effect the other way counts as inactive or inconclusive.

SMILES	SARS PLpro yeast	Shiga inhibitor	AmpC detergent	AMA1-RON2 inh	AmpC no deterg	CHX counter
Cc1cc(N)ccc1N1CCCC1	-9%	8	-3%	16µM*	16%	-1
COC(=O)c1ccc(NC(=S)N2CCN(C)CC2)cc1	4%	7	u	2%	-8%	-2
CCOC(=O)c1c(C)n(-c2ccccc2)c2ccc(OC(=O)c3cccc(C)c3)cc12	x	x	2%	x	x	x
COc1cc(C(=O)c2ccccc2)c([N+](=O)[O-])cc1OC	-1%	20	3%	-9%	-3%	-2
O=C(COC(=O)c1ccccc1NC(=O)c1ccco1)NCC1CCCCC1	-12%	18	u	4%	-20%	0
Cc1ccccc1C(=O)NCCCCc1ccccc1	-19%	27	u	20%	-7%	9
O=C(CSc1nnnn1C1CCCCC1)N1CCOCC1	1%	42	-4%	7%	-11%	15
Cc1ccsc1/C=N\Nc1cn[nH]c(=O)c1Cl	1%	46	-7%	-12%	-14%	31*
CCn1cnc2cc(NCc3ccc(C)cc3)ccc21	-1%	90*	-15%	-4%	-15%	60*
Cc1ccc(Cn2c(C3CCCN3c3nc(C)cs3)nc3cc(C(=O)NCCCO)ccc32)cc1 (centres undefined)	x	x	x	-20%	x	x
Cc1ccc(CSCCC(=O)NCCC2=CCCCC2)cc1	-30%	21	6%	5%	14%	23*
O=C(NCCc1ccccc1)c1ccccc1F	-1%	109*	6%	-20%	-15%	35*
CN(/N=C/c1cccnc1)c1cnc2ccccc2n1	-6%	64*	u	5%	-2%	47*
O=C(CCCOc1ccc(Cl)cc1Cl)Nc1ccccc1C(=O)O	2%	84*	-1%	u	-29%	42*
c1ccc(-n2ncc3c(NCc4cccs4)ncnc32)cc1	-13%	52*	-10%	0%	-40%	51*
CCc1nnc(NC(=O)CSc2ccc(-c3nc4ccccc4[nH]3)cn2)s1	-3%	83*	1%	-13%	-37%	26*
Cc1c(NC(=O)c2ccccc2)c(=O)n(-c2ccccc2)n1C	9%	12	-3%	0%	-16%	-2
Cc1ccc(NC(=O)CNC(=O)c2ccc(OC(F)F)cc2)cc1S(=O)(=O)N1CCCCCC1	x	x	x	-2%	x	x
Cc1cccc(C(C)C)c1NC(=O)COC(=O)c1cccc(S(=O)(=O)N2CCc3ccccc3C2)c1	-5%	-1	-6%	-8%	7.9µM*	-4
COc1ccccc1Nc1nc(N)nc(CSc2ncccn2)n1	2%	96*	-7%	4%	-12%	28*
CCOCCCNC(=O)c1cccc(OC2CCN(S(C)(=O)=O)CC2)c1	4%	35*	-18%	2%	-9%	30*
CCCOC(=O)c1ccccc1	x	-2	x	x	x	-4
CC(CN1CCOCC1)OC(=O)c1ccc2c(c1)OCCO2 (centres undefined)	-14%	66*	u	-1%	8%	61*
CSc1ccc(/C=N/n2c(C)nc3ccccc3c2=O)cc1	1%	30	3%	-5%	-15%	23*
COc1ccc(-n2ncc3c(NCc4ccccn4)ncnc32)cc1	-11%	90*	-5%	30%	-2%	50*
CCOc1ccc(NCC(=O)c2ccc(C)cc2)cc1	-1%	63*	-4%	-23%	-24%	16*
O=C(NCc1ccc(Cl)cc1)c1ccc(Cl)cc1[N+](=O)[O-]	2%	16	-1%	3%	-11%	-3
O=C(NCCc1ccccc1)c1ccc(Cl)cc1[N+](=O)[O-]	-2%	67*	-11%	-1%	-36%	27*
CC(C)CN1CC(COCc2ccccc2)Oc2ccccc2S1(=O)=O (centres undefined)	15%	x	x	33%	-5%	x
